For 73 compounds, cell viability results are on record in the supplement of paper PMC10600219.

Where a name gives a salt, the structure may show the parent alone. Whole data set: some 2,800 compounds, median “cell viability relative to vehicle” near 0.98, cut for the lowest 2% near 0.45. This excerpt belongs to a sample that is enriched for the lowest values.

The assay deals with NCI-H2228 alectinib-DTP. Kind of assay: cell viability relative to vehicle (fraction of vehicle); NCI-H2228 is an ALK-positive lung cancer line and DTP means drug-tolerant persister; higher = less growth inhibition. As to conditions: 100 nM; treatment time 6 days. The method, boiled down: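 The 3114-agent TargetMol anti-cancer compound library was tested at 100 nM for 6 days on parental NCI-H2228 cells and on persister cells derived with 1000 nM of a targeted drug for 13 days. ATP readout by the CellTiter-Glo 3D Cell Viability Assay gave cell viability relative to DMSO vehicle-treated cells.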
Turning to `CC(C)C[C@H](NC(=O)[C@H](Cc1ccccc1)NC(=O)c1cnccn1)B(O)O` [Bortezomib], the cell viability amounted to 0.145.
In the case of `CC(C)C[C@H](NC(=O)[C@@H](NC(=O)c1cccc(-c2ccccc2)n1)[C@@H](C)O)B(O)O` [Delanzomib] it was 0.301; in that of `CNC(=O)[C@H](Cc1ccccc1)NC(=O)[C@H](CC(C)C)[C@H](CSc1cccs1)C(=O)NO` [Batimastat], 1.15; in that of `CC(C)C[C@H](NC(=O)[C@@H](O)[C@H](N)Cc1ccccc1)C(=O)O` [Bestatin hydrochloride], 1.12.
As for `CC(C)C[C@H](NC(=O)[C@@H](O)[C@H](N)Cc1ccccc1)C(=O)O` [Ubenimex], the cell viability worked out at 1.05.
`CC(C(=O)Nc1cccc(/N=C/c2c(O)ccc3ccccc23)c1)c1ccccc1` (stereo not drawn) [Salermide] registered a cell viability of 0.89.
`O=C(Nc1ccc(C(O)(C(F)(F)F)C(F)(F)F)cc1)c1ccccc1Cl` displayed a cell viability of 0.929.
For `Cn1cc(-c2cnn3c(N)c(Br)c([C@H]4CCCNC4)nc23)cn1` the value was 0.907; for `C/C(=C1/C(=O)Nc2ccc(NC(N)=O)cc21)c1ccc[nH]1`, 1.02.
In turn, `CCN(CC)CCOc1ccc(Nc2nc(-c3ccccc3NC(=O)CCN3CCN(C)CC3)nc3ccccc23)cc1` had a cell viability of 1.16.
For the compound `CSc1cccc(Nc2ncc3cc(-c4c(Cl)cccc4Cl)c(=O)n(C)c3n2)c1`, the cell viability was 0.665.
In the case of `CCN(CC)CCOc1ccc(Nc2ncc3cc(-c4c(Cl)cccc4Cl)c(=O)n(C)c3n2)cc1` it was 0.445; in that of `N#Cc1cc2cc(CN3CCC(Nc4ncnc5sc(CC(F)(F)F)cc45)CC3)ccc2[nH]1`, 1.04; in that of `COc1ccc(-c2nc(-c3cc(C(F)(F)F)cc(C(F)(F)F)c3)n(Cc3ccc(C(N)=O)cc3)c2-c2ccc(OC)cc2)cc1` [Apoptozole], 0.817.
In the case of `COc1cc2ncnc(Nc3ccc(F)c(Cl)c3)c2cc1OCCCN1CCOCC1` [Gefitinib] it was 0.881; in that of `COc1c(OCCCN2CCOCC2)ccc2c1N=C(NC(=O)c1cnc(N)nc1)N1CCN=C21` [Copanlisib], 0.38; in that of `COc1cc2c(Oc3ccc(NC(=O)C4(C(=O)Nc5ccc(F)cc5)CC4)cc3F)ccnc2cc1OCCCN1CCOCC1` [Foretinib], 0.882.
For `Cc1cc(C)c(S(=O)(=O)N(CCc2cccc(Br)c2)Cc2ccc(-c3cccc(S(C)(=O)=O)c3)cc2)c(C)c1` the value was 1.12; for `N#C/C(=C/c1ccc(O)c(O)c1)C(=O)N1CCc2ccccc21` [Tyrphostin AG 528], 1.03.
`COc1ccc2c3n(c(=NC(=O)c4cccnc4)nc2c1OC)CCN3` gave a cell viability of 0.447.
In the case of `COc1ccc(C=C(C#N)c2cccnc2)cc1OC` it was 0.956; in that of `CCc1nc2c(C)cc(N3CCN(CC(=O)N4CC(O)C4)CC3)cn2c1N(C)c1nc(-c2ccc(F)cc2)c(C#N)s1`, 1.02.
For `CN1CCN(Cc2ccc(Nc3ncc(Cl)c(Nc4ccccc4S(=O)(=O)N(C)C)n3)cc2)CC1` the value was 0.122; for `COc1cc(N2CCC(N3CCN(C)CC3)CC2)ccc1Nc1ncc(Cl)c(Nc2ccccc2S(=O)(=O)C(C)C)n1`, 0.942.
With `CNS(=O)(=O)c1ccccc1Nc1nc(Nc2ccc(N3CCN(C)CC3)cc2OC)ncc1Cl` [ALK inhibitor 2], the cell viability came to 1.
For `CC/C(=C(/c1ccc(O)cc1)c1ccc(OCCNC)cc1)c1ccccc1` [Endoxifen E-isomer hydrochloride] the value was 1.12; for `CN1C(N)=N[C@](C)(c2cc(NC(=O)c3ccc(F)cn3)ccc2F)CS1(=O)=O` [Verubecestat], 0.969; for `Cn1cc(CNCC2CCN(c3ncc(C(=O)NO)cn3)CC2)c2ccccc21` [Quisinostat], 0.358.
In the case of `Cn1cc(C[C@@H](N)C(=O)O)c2ccccc21` [Indoximod] it was 1.14.
Regarding `CN1CCc2c(c3ccccc3n2Cc2ccc(C(=O)NO)cc2)C1` [Tubastatin A HCl], the cell viability was 0.892.
For `CC(=O)OCC1=CO[C@@H](OC(=O)CC(C)C)[C@H]2C1=C[C@H](OC(=O)CC(C)(C)OC(C)=O)[C@]21CO1` [Acevaltrate] the value was 1.13; for `Cc1cc([N+](=O)[O-])c(NS(=O)(=O)c2cccc(C(=O)O)c2)cc1-c1cccnc1` [Alofanib], 0.978.
For `O=P(O)(O)O[C@H]1[C@H](OP(=O)(O)O)[C@@H](OP(=O)(O)O)[C@H](OP(=O)(O)O)[C@@H](OP(=O)(O)O)[C@H]1OP(=O)(O)O` [Phytic acid] the value was 1.13; for `CCNC(=O)Nc1ccc(-c2nc(N3CCOC[C@@H]3C)c3c(n2)C(C)(C)S(=O)(=O)C3)cc1`, 0.508.
With `CN(C)C1CCN(C(=O)c2ccc(NC(=O)Nc3ccc(-c4nc(N5CCOCC5)nc(N5CCOCC5)n4)cc3)cc2)CC1` [Gedatolisib], the cell viability is 0.385.
In the case of `COC(=O)Nc1ccc(-c2nc(N3CCOCC3)c3cnn(C4CCN(C(=O)OC)CC4)c3n2)cc1` it was 0.855.
For the compound `O=C(Nc1ncc([N+](=O)[O-])s1)c1ccccc1O` [Tizoxanide], the cell viability is 0.88.
For `COC(=O)C[C@](O)(CCCC(C)(C)O)C(=O)O[C@@H]1C(OC)=C[C@]23CCCN2CCc2cc4c(cc2[C@H]13)OCO4` [Homoharringtonine] the value was 0.2.
In the case of `O=C(O)COc1ccc(Br)cc1/C=C1\SC(=S)N(Cc2cccnc2)C1=O` [Skp2 Inhibitor C1] it was 1.08; in that of `CC(C)=CCc1cc2c(cc1O)O[C@H](c1ccc(O)cc1)CC2=O` [Bavachin], 1.01.
For `CC(C)(C)c1cc(NC(=O)Nc2ccc(Oc3ccnc4[nH]c(=O)cnc34)cc2F)n(-c2ccccc2)n1` the value was 1.12.
Take `O=C(/C=C/c1cccnc1)NCCCCC1CCN(C(=O)c2ccccc2)CC1`: the cell viability worked out at 0.452.
In the case of `Nc1cc(F)ccc1NC(=O)c1ccc(CNC(=O)/C=C/c2cccnc2)cc1` [Chidamide] it was 0.775; in that of `Nc1ccc(/C=C/C(=O)NCc2cc3cc(-c4ccc(C(=O)N5CCC(F)(F)CC5)cc4)cc(-c4ccc(F)cc4)c3o2)cn1`, 1.25.
For `c1ccc(-c2oc3ncnc(NC[C@@H]4CCCO4)c3c2-c2ccccc2)cc1`, the cell viability was found to be 1.06.
Compound `COC1=CC(=O)c2ccccc2C1=O` [2-Methoxynaphthoquinone] yielded a cell viability of 1.06.
For `COc1cccc(-c2cc(F)ccc2[C@H]2Cc3nc(N)nc(C)c3C(=O)N2)n1` the value was 0.502; for `COc1ccc(-c2cc3c(C)nc(N)nc3n([C@H]3CC[C@H](OCCO)CC3)c2=O)cn1`, 0.398; for `CCn1c(=O)c(-c2cc[nH]n2)cc2c(C)nc(N)nc21` [Voxtalisib], 0.86.
`CCCCCCCCCC(=O)CC(O)S(=O)(=O)O` (stereo not drawn) [Sodium houttuyfonate] yielded a cell viability of 1.08.
The compound `CC(=O)OC(C)(C)CCC(=O)[C@](C)(O)[C@H]1[C@H](O)C[C@@]2(C)[C@@H]3CC=C4[C@@H](C[C@H](O)[C@@H](O)C4(C)C)[C@]3(C)C(=O)C[C@]12C` [Cucurbitacin IIA] showed a cell viability of 1.07.
In the case of `Oc1ccc(C(c2c[nH]c3ccccc23)c2c[nH]c3ccccc23)cc1` it was 1.08; in that of `C[C@@H]1O[C@@H](O[C@@H]2[C@H](O)[C@@H](O)[C@H](O[C@H]3CC[C@@]4(C)C(CC[C@]5(C)C4C=C[C@]46OC[C@@]7(CCC(C)(C)CC74)[C@@H](O)C[C@]65C)C3(C)C)O[C@@H]2CO[C@@H]2O[C@H](CO)[C@@H](O)[C@H](O)[C@H]2O)[C@H](O)[C@H](O)[C@H]1O` (stereo partly drawn) [Saikosaponin C], 0.993; in that of `COc1ccc(CC(=O)NC(/N=C(\NC#N)Nc2cccc3ncccc23)C(C)(C)C)cc1OC` (stereo not drawn), 0.985.
In the case of `Cc1ccc(NC(=S)NNc2c([N+](=O)[O-])cc(C(F)(F)F)cc2[N+](=O)[O-])cc1Cl` it was 0.982; in that of `COc1ccc(CCC(=O)O)cc1OC` [3,4-Dimethoxyhydrocinnamic acid], 0.856.
`N=C(NCCCCCCNC(=N)NC(=N)Nc1ccc(Cl)cc1)NC(=N)Nc1ccc(Cl)cc1` [Chlorhexidine]: the cell viability turned out to be 1.17.
Turning to `N#CN=C(NCCCCCCOc1ccc(Cl)cc1)Nc1ccncc1`, the cell viability turned out to be 0.165.
For `N=C(NCCCCCCNC(=N)NC(=N)Nc1ccc(Cl)cc1)NC(=N)Nc1ccc(Cl)cc1` [Chlorhexidine hydrochloride] the value was 1.02; for `C[C@@H]1CC[C@]2(C(=O)O)CC[C@]3(C)C(=CC[C@@H]4[C@@]5(C)CC[C@H](O)[C@@](C)(CO)[C@@H]5CC[C@]43C)[C@@H]2[C@]1(C)O` [Rutundic acid], 1.02; for `CCN(CC)CC(O)CNc1ccc(NCC2CO2)c2c1C(=O)c1ccccc1C2=O` (stereo not drawn), 0.831.
For `O=C(NCCCn1ccnc1)c1cc(-c2ccco2)on1` the value was 1.03; for `C[C@H](CC(=O)C[C@@H](C)[C@H]1C[C@H](O)[C@@]2(C)C3=C(C(=O)C[C@]12C)[C@@]1(C)CCC(=O)C(C)(C)[C@@H]1C[C@@H]3O)C(=O)O` [Ganoderic acid A], 1.03.
For `CNC(=O)Nc1cc(Oc2cncc(C)c2)c(-c2ccc(OCC(C)(C)O)nc2)cn1` the value was 0.91.
Regarding `COc1cc2cc(Oc3ccc4ccc(=O)oc4c3)c(=O)oc2cc1O` [Daphnoretin], the cell viability came to 1.11.
In the case of `COCC[n+]1c2c(n(Cc3cnccn3)c1C)C(=O)c1ccccc1C2=O` it was 0.0756.
For `CC(C)(NS(=O)(=O)c1ccc2c(Cl)cnc(N=C(N)N)c2c1)C(=O)O` the value was 1.04.
Compound `CCC(=O)N1CCOc2c(cc(-c3ccc(OC)c(OC)c3)cc2OC[C@H]2CCCN(C)C2)C1` [I-CBP112 hydrochloride] displayed a cell viability of 0.963.
In the case of `Cc1cc(N2C[C@@H](C)N[C@@H](C)C2)ncc1-c1ccc(-c2nc3c(ccn3C)c(=O)[nH]2)cc1` it was 0.757; in that of `CCCC(C)NC(=O)c1ccc(Cl)c(Cl)c1` (stereo not drawn), 1.07.
For `C[C@H](NC(=O)CNC(=O)c1cccc(Cl)c1)c1ccccc1` the value was 0.957; for `CC(C)C[C@H](NC(=O)CNC(=O)c1cc(Cl)ccc1Cl)B(O)O` [Ixazomib], 0.28; for `CC(C)C[C@H](NC(=O)CNC(=O)c1cc(Cl)ccc1Cl)B1OC(=O)C(CC(=O)O)(CC(=O)O)O1`, 0.342.
